Calb FLC: affects C. albicans growth with fluconazole. hit rate 0.57% among 300,000. growth inhibition, % (no concentration beside the values). AID 1979. C. albicans CaCi-2 (fluconazole-resistant clinical isolate) + fluconazole, Alamar Blue growth, 48 h;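 active = growth inhibition above about 58% in most replicates, limit read from the data, passing the limit was not always enough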;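 note: all wells also contain fluconazole at 8 µg/ml as a sub-toxic cotreatment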
697 NFkB inh: inhibitors of the PMA/ionomycin-induced NF-kB reporter in 697 B cells; AID 435022; 697 B-cell NF-kB luciferase reporter, 16 h; hit rate 0.33% among 330,000; inhibition, % at 4 µM; in the data active = inhibition above about 35%
Jurkat NFkB inh: lowers PMA/ionomycin-induced NF-kB signal in Jurkat cells; PMA/ionomycin-induced NF-kB luciferase reporter, luminescence; inhibition, % at 4 µM; hit rate 0.53% among 330,000; AID 435003; in the data active = inhibition above about 50%
Shn3 inh set2: reduces Shn3 3'UTR luciferase signal in osteoblasts | inhibition, % at 12.5 µM | hit rate 0.52% among 360,000 | Clone20 osteoblast Shn3 3'UTR firefly luciferase, 24 h;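 active = mean inhibition of at least 75% with every replicate also reaching 75%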
Beta cell apopt: beta cell apoptosis inhibition; protection from apoptosis, % (concentration not given with the values); hit rate 0.8% among 300,000; INS-1E cytokine-induced death, ATP luminescence, 48 h; percent of positive-control rescue, neutral wells zero; AID 435005;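 active = Every replicate reaches about 75%, or at least half do and their mean reaches it too, limit read from the data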;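 note: higher means more ATP so stronger rescue from cytokine killing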
Jurkat NFkB conf: lowers PMA/ionomycin-induced NF-kB signal in Jurkat cells | Jurkat NF-kB luciferase, 16 h | inhibition, % at 4 µM | shares compounds with Jurkat NFkB inh | hit rate 27% among 2,700;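 active = inhibition reaching about 45% at 4 µM in either replicate, limit read from the data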
Of the large screens only hits and unclear results are named; the others gave an inactive call (follow-up assays come after a bar, where shown). A selection: hits, their analogues and other compounds. The true share with any hit is near 2%.

Cc1ccsc1/C=N/Nc1cccc(C(=O)O)c1	Jurkat NFkB inh 56 | Jurkat NFkB conf inactive
CCn1c(SCC(=O)NC2CCCCC2)nnc1-c1ccccc1F	none
O=C(CSc1nnc(CNC(=O)c2ccco2)o1)Nc1ccccc1F	none
COc1ccccc1NC(=O)CSc1nnc(-c2ccc(C)cc2)o1	none | Jurkat NFkB conf inactive
N/C(=N\OC(=O)c1ccccc1Cl)c1ccccc1	none | Jurkat NFkB conf inactive
CCSc1nnc(NC(=O)/C=C/c2ccc3c(c2)OCO3)s1	none (no result: Shn3 inh set2)
Cc1ccc(NC(=O)c2cccc(OCc3c(C)noc3C)c2)c(C)c1	none
COc1ccc(NC(=O)CN(C)C2=NS(=O)(=O)c3ccccc32)cc1Cl	none (no result: Calb FLC, Beta cell apopt)
[O-][n+]1c2ccccc2[n+]([O-])c2cc(O)ccc21	none
Oc1ccccc1N=Nc1nc(-c2ccccc2)c(-c2ccccc2)[nH]1	Jurkat NFkB inh 58.5, Shn3 inh set2 88.5, Beta cell apopt 86.0 | Jurkat NFkB conf 75.9
CCN(c1ccccc1)S(=O)(=O)c1ccc(C(=O)Nc2ccncc2)cc1	none
CC(C)(C)c1cc(NC(=O)c2cccs2)no1	none | Jurkat NFkB conf inactive
O=C(COc1ccc(-c2nnco2)cc1)Nc1ccc(C(F)(F)F)cc1	none
COc1ccc(NC(=O)C2CCCN(S(C)(=O)=O)C2)cc1Cl (stereo unspecified)	none
Cc1cc(NC(=O)c2cc(-c3ccncc3)nc3c(C)cccc23)no1	Jurkat NFkB inh 51.6 | Jurkat NFkB conf inactive
Cc1cc(C)c(NN=c2c(=O)c3ccccc3c2=O)c(C)c1	none | Jurkat NFkB conf inactive
Cc1cc(C)c(C)c(OC(=O)c2sc(Cl)nc2C)c1	Jurkat NFkB inh 72 | Jurkat NFkB conf inactive
Cc1onc(-c2ccccc2)c1C(=O)OCCOc1cccc(Cl)c1	Jurkat NFkB inh 52 (no result: Beta cell apopt) | Jurkat NFkB conf inactive
CN(C)c1ccc(-c2nn3c(-c4ccccc4Cl)nnc3s2)cc1	Jurkat NFkB inh 75.1 | Jurkat NFkB conf 63.4
CCc1ccc(/C=N/NC(=O)c2cc(C3CC3)nc3ccccc23)s1	Jurkat NFkB inh 58 (no result: Shn3 inh set2) | Jurkat NFkB conf inactive
CCN(C(=O)COC(=O)/C=C/c1ccc(O)c(OC)c1)C1CCS(=O)(=O)C1 (stereo unspecified)	none
Cc1ccc(-n2nc(C)c(NC(=O)CCl)c2C)cc1C	Jurkat NFkB inh 64 | Jurkat NFkB conf inactive
CCOC(=O)c1[nH]c(C)c(C(=O)N2CCN(c3ccccc3)CC2)c1C	none
COC(=O)/C=C/c1ccccc1S(=O)(=O)N(Cc1ccccc1)Cc1ccco1	Jurkat NFkB inh 56 | Jurkat NFkB conf inactive
COc1ccc(S(=O)(=O)Nc2ccc(N3CCOCC3)cc2)cc1	none
Cc1cc(Sc2ccc([N+](=O)[O-])cn2)ccc1Br	Jurkat NFkB inh 62 | Jurkat NFkB conf inactive
COc1ccc(C(=O)/C(=C\c2ccco2)N2C=CC=CC2=C(C#N)C#N)cc1	Jurkat NFkB inh 65, Shn3 inh set2 97, Beta cell apopt 94 | Jurkat NFkB conf 49
Cc1ccc2c(c1)Sc1c(ccc3ccccc13)N2	Beta cell apopt 104 (no result: Shn3 inh set2) | Jurkat NFkB conf inactive
CC1=C(C(=O)OCc2ccc3c(c2)OCO3)C(c2ccc(Cl)cc2)NC(=O)N1 (stereo unspecified)	Jurkat NFkB inh 71.0 (no result: Beta cell apopt) | Jurkat NFkB conf 63.7
COc1ccc(N=Nc2cc(C)ccc2O)cc1	none | Jurkat NFkB conf inactive
COc1ccc(Nc2nccc(-c3ccc(C#N)cc3)n2)cc1	none
Cc1cc(C)cc(C(O)c2ncc(-c3ccccc3Cl)[nH]2)c1 (stereo unspecified)	none (no result: Calb FLC, 697 NFkB inh, Jurkat NFkB inh, Beta cell apopt)
COc1cc(C(=O)NNC(=S)NC(=O)c2ccccc2C)cc(OC)c1OC	none
Clc1ccc(OCc2nc(-c3ccccn3)no2)c(Br)c1	none | Jurkat NFkB conf inactive
C=CCc1cccc(/C=N/NC(=O)CCCNc2ccc(C)cc2)c1O	none (no result: 697 NFkB inh, Jurkat NFkB inh)
COc1ccccc1CCC(=O)N(Cc1ccccc1)c1c(N)n(Cc2ccccc2)c(=O)[nH]c1=O	none
CCn1c(O)c(/C=C2\C=Nc3ccccc32)sc1=Nc1ccc(C)cc1	Jurkat NFkB inh 62 | Jurkat NFkB conf inactive
Cc1ccc(C)c(-c2nc3ccc(N)cc3[nH]2)c1	none
FC(F)Sc1ccc(NC2=NCCCCC2)cc1	none
COCCN(C(=O)CCC(=O)Nc1cc(C)on1)C(C(=O)NC1CCCC1)c1ccc(C(C)C)cc1 (stereo unspecified)	none
COc1ccccc1C(=O)Nc1nc2ccccc2s1	Jurkat NFkB inh 61.7 | Jurkat NFkB conf 71.1
COc1ccc(CCC(=O)Nc2ncc(C)s2)cc1	none
CC1(C)Cc2nc3sc4c(=O)n(CC(=O)NCc5ccccc5)cnc4c3cc2CO1	Jurkat NFkB inh 61 | Jurkat NFkB conf inactive
O=Cc1ccc(Oc2cnccn2)cc1	none
Cc1ccc(S(=O)(=O)N2CCCCC2)cc1NC(=O)Cn1cnnn1	none
O=[N+]([O-])c1ccc2c(c1)C(N1CCOCC1)/C(=C/COc1ccc(Cl)cc1Cl)O2 (stereo unspecified)	none
COc1ccc(C(=O)N/C(=C\c2ccco2)C(=O)OCc2ccco2)cc1	none (no result: Beta cell apopt)
Cc1cccc(Nc2nc(N)nc(-c3oc4ccccc4c3C)n2)c1	none
COc1ccc(C2=Nn3c(nnc3-c3ccccc3)SC2)cc1OC	none
COc1ccccc1-n1nnnc1SCC(=O)Nc1ccc(C)c(N)c1	none
N/C(=N\OC(=O)c1ccccc1Cl)c1ccc(Cl)cc1	none | Jurkat NFkB conf inactive
O=C(CCc1ccncc1)NC1CCCc2c1cnn2-c1ccc(F)cc1F (stereo unspecified)	none
Cc1ccc(-n2c(-c3ccc(Cl)cc3)c[n+]3c2CCC3)cc1	none
Cc1ccsc1/C=N/Nc1ccc(C(=O)O)cc1	none
CCCOc1ccc(/C=C/C(=O)N2CCN(c3ccccn3)CC2)cc1	none
CCC(=O)N1CCCC(C(=O)Nc2ccc3cn[nH]c3c2)CC1 (stereo unspecified)	none (no result: Calb FLC, 697 NFkB inh, Jurkat NFkB inh, Beta cell apopt)
Cc1cc(NC(=O)CSc2nc(C3CC3)nc3sc(C)c(C)c23)no1	Jurkat NFkB inh 51 (no result: Beta cell apopt) | Jurkat NFkB conf inactive
COc1ccccc1C(=O)N1CCN(c2cccc(C(F)(F)F)c2)CC1	Jurkat NFkB inh 66 | Jurkat NFkB conf inactive
O=C(Nc1ccc2ccccc2c1)c1cccc(F)c1	none (no result: Calb FLC) | Jurkat NFkB conf inactive
CCOC(=O)CSc1nc2ccc(NC(C)=O)cc2s1	none
CC(C)N1CCc2c(sc(NC(=O)c3ccc4ccccc4c3)c2C(N)=O)C1	none
O=C1c2ccncc2C(=O)N1CNc1ccc(Cl)cc1	none
CCC(C(=O)NC(C)(C)C)N(Cc1ccco1)C(=O)CNS(=O)(=O)c1ccc(OC)cc1 (stereo unspecified)	none
COc1ccc(/C=N/NC(=O)c2cc3c(OC)ccc(OC)c3[nH]2)cc1O	none
Cn1c(=NC(=O)c2cccc([N+](=O)[O-])c2)sc2ccccc21	none | Jurkat NFkB conf inactive

Compound activity deposited in PubChem by several laboratories.
